40 compounds from PubChem BioAssay AID2778 (National Center for Advancing Translational Sciences (NCATS), 2010) can be followed below.

SMILES strings stand for the structures. Inconclusive results are not listed. Entries that show only a call come without a potency. Activity calls are given as the source filed them. Calls come from the whole dose curve; as a rule, active = well fitted inhibition curve with a large enough effect; inconclusive = small, poorly fitted or top-dose-only effect, or effect the other way; inactive = flat fitted curve, though single readings scatter. Positions of bridges follow the written chain, without caps; N, C: chain ends. Non-standard residues stand in square brackets, D forms with d. Residues, ends and D or L forms follow the SMILES beside them. ξ: configuration not given here. *: point of attachment. ξDab(CH2SO3H) = NC(CCNCS(=O)(=O)O)C(=O)O; Heptanoyl(6-Me) = CC(C)CCCCC(=O)*; Dab = NCC[CH](N)C(=O)O
Potency is the fitted concentration of half-maximal effect.

Menin (Homo sapiens), sequence (O00255 whole entry, looked up): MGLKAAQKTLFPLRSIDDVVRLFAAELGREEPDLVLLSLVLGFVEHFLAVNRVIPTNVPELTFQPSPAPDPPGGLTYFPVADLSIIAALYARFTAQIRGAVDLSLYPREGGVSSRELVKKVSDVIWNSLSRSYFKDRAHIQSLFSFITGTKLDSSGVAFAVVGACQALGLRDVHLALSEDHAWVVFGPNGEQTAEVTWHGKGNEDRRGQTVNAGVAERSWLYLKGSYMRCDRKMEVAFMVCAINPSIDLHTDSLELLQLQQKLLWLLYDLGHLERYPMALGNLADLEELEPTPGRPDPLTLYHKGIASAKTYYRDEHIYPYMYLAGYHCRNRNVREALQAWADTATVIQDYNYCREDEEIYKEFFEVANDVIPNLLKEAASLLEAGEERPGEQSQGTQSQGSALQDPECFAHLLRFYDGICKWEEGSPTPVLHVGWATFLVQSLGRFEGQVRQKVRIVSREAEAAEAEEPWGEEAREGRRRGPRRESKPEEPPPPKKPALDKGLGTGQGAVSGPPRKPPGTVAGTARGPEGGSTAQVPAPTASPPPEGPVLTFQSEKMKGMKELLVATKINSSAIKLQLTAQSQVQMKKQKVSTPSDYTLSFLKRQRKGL

The target of the experiment is Menin (Homo sapiens) (UniProt O00255). Kind of experiment: Confirmation of Inhibitors Targeting the Menin-MLL Interaction in MLL Related Leukemias: Confirmation in an HTRF (commercial TR-FRET) Assay using His-tagged menin and biotin-labeled MLL peptide. The settings on record: His-menin / biotin-MLL peptide binding; series mostly up to 126 µM. The source says:
qHTS Assay for Inhibitors Targeting the Menin-MLL Interaction in MLL Related Leukemias
NIH Chemical Genomics Center [NCGC]
NIH Molecular Libraries Probe Centers Network [MLPCN]
Assay Submitter (PI): Jolanta Grembecka, Tomasz Cierpicki, University of Virginia
Translocations of the MLL (Mixed Lineage Leukemia) gene are frequently found in human leukemias affecting both children and adults. Fusion of MLL to one of more than 60 genes results in generation of oncogenic proteins upregulating Hox genes, which are vital to blood cell development. Patients harboring fusion of the MLL gene suffer from aggressive leukemias and respond poorly to available therapies. All of the oncogenic fusion proteins have a preserved N-terminal fragment of MLL that has been identified to interact with menin. It has been recently discovered that association with menin is critical to the leukemogenic activity of the MLL fusion oncoproteins. Selective targeting of the menin-MLL interaction could provide an attractive therapeutic approach to develop novel drugs for MLL-related leukemias. Small molecules blocking the menin-MLL interaction should reverse the oncogenic potential of MLL fusion proteins.
We have developed and optimized a fluorescence polarization-based assay for the identification of Menin-MLL inhibitors. The assay was run employing two different MLL-derived peptides. The present assay uses a 12 amino acid peptide labeled with fluorescein at its N-terminus. This peptide consists of the menin high affinity binding motif from MLL and is potently bound by menin. Another peptide with a mutated sequence, labeled with Texas Red, was used in parallel as a less stringent screen for inhibitors.
The present assay uses an alternate technology to confirm hits from the primary screen - homogeneous time resolved fluorescence (HTRF).
The Menin protein, the MLL-wild type (w.t.) derived peptide (N-terminal 12 amino acids), the MLL-derived peptide labeled with Texas Red and the MLL-w.t. peptide labeled with Fluorescein were kindly supplied by laboratory of Dr. Jolanta Grembecka, University of Virginia. All protein and peptide solutions were stored in single use aliquots at -80C. The Eu3+ Cyrptate-conjugated mouse monoclonal antibody anti-6 Histidine (Eu3+-AB) and the Streptavidin-XL665 conjugate (XL665) were purchased from Cisbio International (Bedford, MA). All antibody and XL665 conjugate solution stocks were stored in single use aliquots at -20C. The Buffer components for all assays were purchased from Sigma-Aldrich (St. Louis, MO) and Invitrogen (Carlsbad, CA).
1. HTRF reaction buffer: 50 mM Tris-HCl pH 7.5, 50 mM NaCl, 1mM DTT.
Before use, 0.05% BSA is added.
2. His6-Menin protein, MLL-w.t. labeled with biotin.
Stored in singe use aliquots at -80C.
3. MLL-w.t. unlabeled peptide as positive control: 10 uM final in HTRF buffer.
1. Prepare His6-Menin at 200 nM, MLL-w.t.-biotin at 80 nM in HTRF buffer.
2. Prepare His6-Menin at 200 nM, MLL-w.t.-biotin at 80 nM and 10 uM MLL-w.t. unlabeled mixture in HTRF buffer.
3. Dispense 10 ul per well of reagent in step 1 in columns 2, 4-24 in a black 384 well plate, dispense 10 ul per well of reagents from steps 2 in column 1. Incubate plate at ambient for 15 minutes.
4. Transfer 1 uL per well of compound to plate and incubate at ambient for 1 hr.
5. Dispense 10uL of the donor (6His-Cryptate, 3.5 nM final conc.) and acceptor (SA_XL, 10nM final conc.) complex in the HTRF buffer with 0.01% BSA. Incubate for 1h.
Consider `CCc1oc2ccccc2c1C(=O)c1cc(Br)c(O)c(Br)c1`, for which the Potency entry is “inactive”.

Consider `O=C(/C=C/c1ccccc1)c1cccs1`, for which the Potency result is “inactive”.

Regarding `Cc1ccc(C)n1-c1ccc(N(C)C)cc1`, the Potency result was “inactive”.

`CCc1nn(C)c2c(=O)c(=O)c2n(C)[nH]1`: the Potency result is “inactive”.

On to `N#CC1=C(N)OC2=C(C(=O)CC(c3ccco3)C2)C1c1ccc(OCc2c(F)cccc2Cl)cc1` (stereo not given), for which the Potency result was “inactive”.

For `CCN1C(=O)[C@@H]2C(C(=O)c3cnccn3)=NN[C@@H]2C1=O`, the Potency result was “inactive”.

As to `CC1(C)CN=C(N2CCN(c3ncnc4sc5c(c34)CCCC5)CC2)S1`, the Potency was 28.2 µM (active).

For the compound `O=C(O)c1cc(S(=O)(=O)O)cc(Nc2c3ccccc3nc3ccccc23)c1O`, the Potency result was “inactive”.

As to `COc1ccc2nc(NC(=O)CSc3nnc(N)s3)sc2c1`, the Potency entry was “inactive”.

Turning to `Cc1ccccc1-c1n[nH]c(=S)n1C`, the Potency result is “inactive”.

`Cc1ccc(-c2cc(C(=O)Nc3cc(C)ccc3O)no2)cc1`: the Potency result was “inactive”.

As to `Cc1cc2c(N)cccc2nn1`, the Potency entry is “inactive”.

In the case of `CCC(=O)NC(=S)Nc1ccc(NC(=S)NC(=O)c2ccc(C)cc2)cc1`, the Potency result is “inactive”.

As to `CCc1cc2c(N3CCN(c4nnc(CC)s4)CC3)ncnc2s1`, the Potency was 25.1 µM (active).

As to `Cc1cnc(NC(=O)C2C(=O)c3ccccc3S(=O)(=O)N2C)s1` (stereo not given), the Potency result is “inactive”.

With `Cc1ccc(F)c(C2C3C=CCC(C)C3C(=O)N2Cc2ccccc2)c1` (stereo not given), the Potency result is “inactive”.

For `COc1ccc(N(CC(=O)NC2CC3CCC2C3)S(=O)(=O)c2ccc(C)cc2)cc1OC` (stereo not given), the Potency result is “inactive”.

`COc1ccc(CN2CCC(Cc3ccccc3)CC2)c(C)c1C`: the Potency entry is “inactive”.

For the compound `COc1ccccc1NS(=O)(=O)c1cc(N2Cc3ccccc3C2=N)ccc1N1CCOCC1`, the Potency is 89.1 µM (active).

For `Cc1cc(C)c2c(=O)cc(C(=O)NCc3ccccc3)oc2c1`, the Potency result is “inactive”.

Consider `O=C(NC(=S)Nc1ccccc1)c1cc(-c2ccccc2)nc2ccccc12`, for which the Potency entry was “inactive”.

Take `NC(=O)C1CCN(C2=C(Cl)C(=O)c3ccccc3C2=O)CC1`: the Potency result is “inactive”.

Regarding `Cc1cc2cc(C(c3nnnn3CC3CCCO3)N3CCCc4ccccc43)c(=O)[nH]c2cc1C` (stereo not given), the Potency entry is “inactive”.

As for `CN(CCOc1ccc(Cl)cc1)CC(O)c1ccccc1` (stereo not given), the Potency result is “inactive”.

Consider `O=S(=O)(Nc1cccc(-c2cn3cccnc3n2)c1)c1ccccc1`, for which the Potency result was “inactive”.

For the compound `C[N+]1(CCNC(=O)/C=N/O)CCCCC1`, the Potency result was “inactive”.

Turning to `CC(=O)c1ccc2c(c1)N(CCCN1CCC(CCO)CC1)c1ccccc1S2`, the Potency result is “inactive”.

With `CCOC(=O)Cn1c2ccccc2n2nc(CCC(=O)O)c(=O)nc12`, the Potency entry was “inactive”.

For the compound `CCC(C)C1NC(=O)C(CCNCS(=O)(=O)O)NC(=O)C(NC(=O)C(CCNCS(=O)(=O)O)NC(=O)C(NC(=O)C(CCNCS(=O)(=O)O)NC(=O)CCCCC(C)C)C(C)O)CCNC(=O)C(C(C)O)NC(=O)C(CCNCS(=O)(=O)O)NC(=O)C(CCNCS(=O)(=O)O)NC(=O)C(C(C)CC)NC1=O` (stereo not given) ({Heptanoyl(6-Me)}-[ξDab(CH2SO3H)]T[ξDab(CH2SO3H)][Dab][ξDab(CH2SO3H)]II[ξDab(CH2SO3H)][ξDab(CH2SO3H)]T; lactam 4-C; configuration not given here), the Potency entry is “inactive”.

With `C=C(C)[C@@H]1CC=C(CN2CCN(Cc3ccccc3)CC2)CC1`, the Potency entry was “inactive”.

Take `COc1cccc(-c2nn(-c3ccccc3)cc2/C=C\C(=O)c2cccs2)c1`: the Potency result is “inactive”.

For `CCCC(=O)NC(c1ccccc1Cl)c1ccc2cccnc2c1O` (stereo not given), the Potency result is “inactive”.

Consider `NC(=NCCCCCCN=C(N)/N=C(\N)Nc1ccc(Cl)cc1)/N=C(\N)Nc1ccc(Cl)cc1`, for which the Potency is 282 µM (active).

As to `CCOC(=O)c1cnc2ccc(OC)cc2c1Nc1ccc(N2CCN(C)CC2)cc1`, the Potency result is “inactive”.

As to `O=C(O)CCC(=O)Nc1ccc(SSc2ccc(NC(=O)CCC(=O)O)cc2)cc1`, the Potency result is “inactive”.

Regarding `CCCc1cc(=O)oc2c3c(c(Cl)cc12)OCN(CCCO)C3`, the Potency result was “inactive”.

`CN(C)/C=C(/C(=O)c1ccc(Cl)cc1)S(=O)(=O)c1ccc(Cl)cc1`: the Potency entry was “inactive”.

Take `Cc1ccc(C#CC(C)(O)C(C)(C)C)cn1` (stereo not given): the Potency entry was “inactive”.

For `COc1ccc2[nH]c3c(C)c4ccncc4c(C)c3c2c1`, the Potency was 89.1 µM (active).

`COCC(=O)Nc1cccc2ccccc12`: the Potency result is “inactive”.
